± gives the standard deviation.
Key:
Conditions in all cases: modulator concentration 10 µM
[1] = test system: RAW-Dual (murine macrophage reporter line); assay: NF-kB reporter (SEAP) activity fold change vs agonist alone; higher = enhanced NF-kB activity
In short: (§1)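 RAW-Dual murine macrophage reporter cells were seeded at 50 000 per well in 384-well plates and pre-incubated 1 hour at 37 °C with compound pin-transferred to 10 μM final. After 1 hour, a PRR agonist was added and cells incubated overnight. Supernatant NF-κB (SEAP, QUANTI-Blue, 620 nm absorbance) and IRF (Lucia luciferase, QUANTI-Luc, luminescence) signals were divided by the mean agonist-only control on the same plate to give fold change. Two replicate plates were averaged, with errors by propagation.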

[2] = test system: RAW-Dual (murine macrophage reporter line); assay: IRF reporter (Lucia luciferase) activity fold change vs agonist alone; higher = enhanced IRF activity
In short: as §1

[3] = test system: RAW-Dual (murine macrophage reporter line); assay: viability score (confluency relative to resting cells, overnight) (fraction); higher = more viable, active = viable (0.7 or more)
In short: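 A compound met the cutoff when both of two confluency masks exceeded 70% of resting cells. Those masks were made with IncuCyte software from IncuCyte images of RAW-Dual macrophages treated overnight at 10 μM final. This is the basis of the viability score, which is confluency relative to resting cells.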

[4] = agonist: CpG ODN 1826 0.5 ug/mL

## CN1CCN(C(=O)N2CCC3(CC2)CC3(F)F)CC1
[1]; [4]
  NF-kB reporter: 1.1 ± 0.07
[1]; agonist: LPS 0.1 ug/mL
  NF-kB reporter: 0.939 ± 0.12
[1]; agonist: MPLA […]
  NF-kB reporter: 0.974 ± 0.025
[2]; agonist: 3'3'-cGAMP 10 ug/mL
  IRF reporter: 0.894 ± 0.035
[2]; agonist: LPS 0.1 ug/mL
  IRF reporter: 0.914 ± 0.086
[2]; agonist: MPLA […]
  IRF reporter: 0.815 ± 0.086
[3]
  viability score: 0.996 (active)

## O=c1cc(-c2ccc(O)cc2)oc2cc(OC3OC(CO)C(O)C(O)C3O)cc(O)c12 (stereo unspecified)
[1]; [4]
  NF-kB reporter: 1.14 ± 0.11
[1]; agonist: LPS 0.1 ug/mL
  NF-kB reporter: 1.06 ± 0.072
[1]; agonist: MPLA […]
  NF-kB reporter: 1.05 ± 0.022
[2]; agonist: 3'3'-cGAMP 10 ug/mL
  IRF reporter: 0.911 ± 0.094
[2]; agonist: LPS 0.1 ug/mL
  IRF reporter: 0.966 ± 0.05
[2]; agonist: MPLA […]
  IRF reporter: 1.01 ± 0.086
[3]
  viability score: 0.998 (active)

## Cc1ccc(OCC(O)CN2CCCCC2)c(C)c1.Cl (stereo unspecified)
[1]; [4]
  NF-kB reporter: 0.868 ± 0.15
[1]; agonist: LPS 0.1 ug/mL
  NF-kB reporter: 1.05 ± 0.12
[1]; agonist: MPLA […]
  NF-kB reporter: 1.01 ± 0.15
[2]; agonist: 3'3'-cGAMP 10 ug/mL
  IRF reporter: 0.857 ± 0.056
[2]; agonist: LPS 0.1 ug/mL
  IRF reporter: 1.21 ± 0.12
[2]; agonist: MPLA […]
  IRF reporter: 1.28 ± 0.2
[3]
  viability score: 0.809 (active)

## O=C(c1ccc(S(=O)(=O)N2CCCC2)cc1)N1CC(Nc2ccncn2)C1
[1]; [4]
  NF-kB reporter: 0.978 ± 0.1
[1]; agonist: LPS 0.1 ug/mL
  NF-kB reporter: 0.986 ± 0.086
[1]; agonist: MPLA […]
  NF-kB reporter: 0.921 ± 0.057
[2]; agonist: 3'3'-cGAMP 10 ug/mL
  IRF reporter: 0.969 ± 0.071
[2]; agonist: LPS 0.1 ug/mL
  IRF reporter: 1.23 ± 0.13
[2]; agonist: MPLA […]
  IRF reporter: 1.06 ± 0.095
[3]
  viability score: 1 (active)

## CCN1C(=O)C(=Cc2c[nH]c3ccccc23)SC1=S
[1]; [4]
  NF-kB reporter: 0.67 ± 0.075
[1]; agonist: LPS 0.1 ug/mL
  NF-kB reporter: 0.994 ± 0.081
[1]; agonist: MPLA […]
  NF-kB reporter: 0.868 ± 0.033
[2]; agonist: 3'3'-cGAMP 10 ug/mL
  IRF reporter: 0.813 ± 0.16
[2]; agonist: LPS 0.1 ug/mL
  IRF reporter: 1.02 ± 0.084
[2]; agonist: MPLA […]
  IRF reporter: 1.36 ± 0.18
[3]
  viability score: 0.804 (active)

## CN(C)CCCNc1cc(C(C)(C)C)nc2c(-c3ccccc3)cnn12
[1]; [4]
  NF-kB reporter: 0.172 ± 0.017
[1]; agonist: LPS 0.1 ug/mL
  NF-kB reporter: 0.13 ± 0.012
[1]; agonist: MPLA […]
  NF-kB reporter: 1.23 ± 0.18
[2]; agonist: 3'3'-cGAMP 10 ug/mL
  IRF reporter: 0.0482 ± 0.0069
[2]; agonist: LPS 0.1 ug/mL
  IRF reporter: 0.0973 ± 0.0058
[2]; agonist: MPLA […]
  IRF reporter: 0.712 ± 0.34
[3]
  viability score: 0.0497 (inactive)

## O=c1n(CCCN2CCN(c3cccc(Cl)c3)CC2)nc2ccccn12 [Prestw-292]
[1]; [4]
  NF-kB reporter: 0.813 ± 0.062
[1]; agonist: LPS 0.1 ug/mL
  NF-kB reporter: 0.912 ± 0.067
[1]; agonist: MPLA […]
  NF-kB reporter: 0.899 ± 0.089
[2]; agonist: 3'3'-cGAMP 10 ug/mL
  IRF reporter: 0.932 ± 0.041
[2]; agonist: LPS 0.1 ug/mL
  IRF reporter: 1.19 ± 0.14
[2]; agonist: MPLA […]
  IRF reporter: 1.19 ± 0.24
[3]
  viability score: 1.06 (active)

## COC(=O)C1=CN(CC2CCCO2)C=C(C(=O)OC)C1c1ccsc1 (stereo unspecified)
[1]; [4]
  NF-kB reporter: 0.898 ± 0.087
[1]; agonist: LPS 0.1 ug/mL
  NF-kB reporter: 0.845 ± 0.057
[1]; agonist: MPLA […]
  NF-kB reporter: 1.12 ± 0.13
[2]; agonist: 3'3'-cGAMP 10 ug/mL
  IRF reporter: 0.895 ± 0.041
[2]; agonist: LPS 0.1 ug/mL
  IRF reporter: 1.41 ± 0.082
[2]; agonist: MPLA […]
  IRF reporter: 1.43 ± 0.18
[3]
  viability score: 1.01 (active)

## Cc1ccc([N+](=O)[O-])cc1S(=O)(=O)N(C)C
[1]; [4]
  NF-kB reporter: 1.05 ± 0.17
[1]; agonist: LPS 0.1 ug/mL
  NF-kB reporter: 0.949 ± 0.077
[1]; agonist: MPLA […]
  NF-kB reporter: 1 ± 0.1
[2]; agonist: 3'3'-cGAMP 10 ug/mL
  IRF reporter: 1.06 ± 0.037
[2]; agonist: LPS 0.1 ug/mL
  IRF reporter: 1.09 ± 0.26
[2]; agonist: MPLA […]
  IRF reporter: 1.2 ± 0.12
[3]
  viability score: 1 (active)

## CS(=O)(=O)N1CC(C(=O)N2CCN(c3cccc(Cl)c3Cl)CC2)C1
[1]; [4]
  NF-kB reporter: 1.16 ± 0.065
[1]; agonist: LPS 0.1 ug/mL
  NF-kB reporter: 1.08 ± 0.12
[1]; agonist: MPLA […]
  NF-kB reporter: 0.985 ± 0.027
[2]; agonist: 3'3'-cGAMP 10 ug/mL
  IRF reporter: 0.906 ± 0.035
[2]; agonist: LPS 0.1 ug/mL
  IRF reporter: 0.935 ± 0.082
[2]; agonist: MPLA […]
  IRF reporter: 0.958 ± 0.13
[3]
  viability score: 0.999 (active)

## CC(=O)N1CCN(c2ccc(OC[C@H]3CO[C@](Cn4ccnc4)(c4ccc(Cl)cc4Cl)O3)cc2)CC1
[1]; [4]
  NF-kB reporter: 0.723 ± 0.072
[1]; agonist: LPS 0.1 ug/mL
  NF-kB reporter: 1.06 ± 0.071
[1]; agonist: MPLA […]
  NF-kB reporter: 1.03 ± 0.025
[2]; agonist: 3'3'-cGAMP 10 ug/mL
  IRF reporter: 0.925 ± 0.094
[2]; agonist: LPS 0.1 ug/mL
  IRF reporter: 1.07 ± 0.15
[2]; agonist: MPLA […]
  IRF reporter: 1.07 ± 0.27
[3]
  viability score: 1 (active)

## CCOC(=O)C1=C(C)N(c2ccc(OC)cc2)C(=O)C1=Cc1ccc(C(=O)O)cc1
[1]; [4]
  NF-kB reporter: 0.751 ± 0.13
[1]; agonist: LPS 0.1 ug/mL
  NF-kB reporter: 1.12 ± 0.087
[1]; agonist: MPLA […]
  NF-kB reporter: 0.984 ± 0.076
[2]; agonist: 3'3'-cGAMP 10 ug/mL
  IRF reporter: 0.642 ± 0.022
[2]; agonist: LPS 0.1 ug/mL
  IRF reporter: 1.32 ± 0.16
[2]; agonist: MPLA […]
  IRF reporter: 1.39 ± 0.15
[3]
  viability score: 0.997 (active)

## CCS(=O)(=O)N1CCC2(CC1)NC(=O)N(CCOc1ccccc1)C2=O
[1]; [4]
  NF-kB reporter: 0.871 ± 0.041
[1]; agonist: LPS 0.1 ug/mL
  NF-kB reporter: 1.05 ± 0.11
[1]; agonist: MPLA […]
  NF-kB reporter: 1.09 ± 0.078
[2]; agonist: 3'3'-cGAMP 10 ug/mL
  IRF reporter: 0.996 ± 0.047
[2]; agonist: LPS 0.1 ug/mL
  IRF reporter: 1.43 ± 0.25
[2]; agonist: MPLA […]
  IRF reporter: 1.58 ± 0.61
[3]
  viability score: 0.989 (active)

Reference: the supplement of paper PMC10646978
